High-throughput results from PubChem.
BAZ2B block: BAZ2B (human) inhibition; AID 504333; Potency, µM (doses to about 114 µM), without a hit: at the top dose activity change, negative = inhibition, most hits filed as inhibitors; AlphaScreen BAZ2B-H3K14Ac peptide displacement; Q9UIF8; 4.4% of 360,000 active; further: on the % scale 0 is the no-effect control and ±100 the full control effect; nearly all actives have a fitted effect of over 60% in size
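Complex of BAZ2B and biotin-H3K14Ac (50 nM apiece) forms over 30 min at RT, then faces library compounds up to 110 uM for another 30 min; AlphaScreen beads added, 20 min dark incubation, luminescence read.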
JMJD2A Tudor inh: inhibitors of human JMJD2A Tudor domain. O75164. AlphaScreen JMJD2A-Tudor / H3K4me3 peptide binding. Potency, µM (highest dose often 114 µM), for the others: at the top dose activity change, negative = inhibition, most hits filed as inhibitors. 4.4% of 390,000 active. AID 504339; further: on the % scale 0 is the no-effect control and ±100 the full control effect; nearly all actives have a fitted effect of over 50% in size
Target sequence (O75164 whole entry, looked up, the tested form may be a part): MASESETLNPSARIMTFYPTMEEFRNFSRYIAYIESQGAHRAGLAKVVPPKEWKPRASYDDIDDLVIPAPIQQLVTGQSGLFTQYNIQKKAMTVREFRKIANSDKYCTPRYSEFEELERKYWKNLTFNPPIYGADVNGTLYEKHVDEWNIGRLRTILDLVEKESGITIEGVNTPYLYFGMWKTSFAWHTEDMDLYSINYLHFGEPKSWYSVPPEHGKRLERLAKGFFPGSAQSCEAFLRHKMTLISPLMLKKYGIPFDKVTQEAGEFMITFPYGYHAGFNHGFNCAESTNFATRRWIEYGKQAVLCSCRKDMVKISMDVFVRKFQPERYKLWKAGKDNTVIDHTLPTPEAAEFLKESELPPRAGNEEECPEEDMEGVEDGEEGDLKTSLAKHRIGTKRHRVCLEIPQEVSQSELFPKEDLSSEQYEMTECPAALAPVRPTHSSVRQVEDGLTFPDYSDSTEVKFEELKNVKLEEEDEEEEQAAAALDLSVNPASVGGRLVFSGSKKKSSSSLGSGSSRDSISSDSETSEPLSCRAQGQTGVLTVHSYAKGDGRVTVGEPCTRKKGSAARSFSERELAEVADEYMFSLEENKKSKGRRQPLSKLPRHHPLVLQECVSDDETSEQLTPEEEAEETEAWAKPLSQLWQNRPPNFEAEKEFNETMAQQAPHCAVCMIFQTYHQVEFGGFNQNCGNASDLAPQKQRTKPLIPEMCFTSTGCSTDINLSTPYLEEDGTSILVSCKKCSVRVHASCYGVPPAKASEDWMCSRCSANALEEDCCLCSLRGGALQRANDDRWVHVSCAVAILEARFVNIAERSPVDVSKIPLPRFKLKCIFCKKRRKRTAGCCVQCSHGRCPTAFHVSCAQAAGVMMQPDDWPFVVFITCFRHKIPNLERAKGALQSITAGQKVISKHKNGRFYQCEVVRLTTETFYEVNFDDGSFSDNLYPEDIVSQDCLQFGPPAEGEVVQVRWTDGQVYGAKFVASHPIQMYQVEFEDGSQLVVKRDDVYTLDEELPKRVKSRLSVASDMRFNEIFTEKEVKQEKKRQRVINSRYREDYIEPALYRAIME
HP1b binding inh: blocks HP1-beta chromodomain binding to methylated histone tails; AID 540317; 0.56% of 390,000 active; AlphaScreen HP1-beta / biotin-H3K9me3 peptide binding; Potency, µM (top dose mostly 114 µM), inactives show top-dose activity change, negative = inhibition, hits mostly inhibitors; P83916; further: nearly all actives have a fitted effect of over 70% in size
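Compound inhibition of the preformed complex between 50 nM HP1-beta and 50 nM biotinylated H3K9me3 peptide was read by AlphaScreen. Buffer was PBS pH 7.4 with 0.01% Tween-20. Incubations ran 30 min at room temperature, with 10 ug/mL donor/acceptor beads.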
PLK1 PBD inh: blocks phosphopeptide binding to human PLK1 polo-box domain. 2.8% of 360,000 active. Plk1 PBD binding of FITC phosphopeptide, fluorescence polarization. P53350. Potency, µM, for the others: max response, negative = inhibition, hits mostly inhibitors; further: series mostly up to about 57 µM; on the % scale 0 is the no-effect control and ±100 the full control effect; nearly all actives have a fitted effect of over 65% in size
G9a inh: G9a (human) methyltransferase inhibition. Potency, µM (series often up to 102 µM), for inactives: at the highest dose activity, negative = inhibition, usual class: inhibitors. 8.8% of 350,000 active. AID 504332. Q96KQ7. G9a H3K9 monomethylation, AlphaScreen, 2 h; further: on the % scale 0 is the no-effect control and ±100 the full control effect; nearly all actives have a fitted effect of over 75% in size
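Compounds were preincubated with 20 nM G9a for 15 min, after which biotinylated H3K9 peptide (500 nM) and SAM (20 uM) started a 2 h room-temperature reaction. Monomethylated product was quantified by antibody-based AlphaScreen chemiluminescence.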
Sfp PPTase inh: Sfp phosphopantetheinyl transferase inhibition. 3.5% of 310,000 active. AID 1490. Potency, µM, for the others: largest response in the series, negative = inhibition, usual class: inhibitors. Biochemical Sfp PPTase activity, qHTS;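 further: the enzyme is Sfp with the accession as filed and its product quenches rhodamine fluorescence; 0% = enzyme reaction without inhibitor and -100% = no enzyme wells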
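Sfp 15 nM + cpd, 15 min RT; start w/ rhodamine-CoA 5 uM, BHQ-2-YbbR 12.5 uM (final); 50 mM Hepes pH 7.6, 10 mM MgCl2, 0.01% NP-40, 0.01% BSA; read 525/598 nm at 0 and 30 min.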
* marks the source's active call; other numbers are inactive results; u = inconclusive; x = not tested or not shown; [ ] = dose if it differs, or a comment. Hits are enriched below; roughly 12% of the tested compounds scored in any of these assays. The call rests on the fitted dose curve; in most records, active means well fitted curve in the direction sought with a large enough effect; inconclusive means small, poorly fitted or top-dose-only effect, or another doubt; inactive means no such curve, though single readings can be large; an effect the other way counts as inactive or inconclusive. Potency means the concentration at half of the fitted maximal effect.

SMILES | BAZ2B block | JMJD2A Tudor inh | HP1b binding inh | PLK1 PBD inh | G9a inh | Sfp PPTase inh
NC(=O)N/N=C/c1c(F)cccc1F | -7.8% | -16.8% | 24.4% | -6.7% | -0.8%[59 µM] | -11.6%
CC(C)c1ccc(OCC(=O)NNC(=S)NC(=O)c2ccco2)c(Br)c1 | 4.0% | u | 1.6% | u | 61.6% | 5.8%
Cc1[nH]n(-c2ccccc2)c(=O)c1/C=N/O | 50.1µM* | 79.4µM* | 8.2% | -18.3% | x | -16.9%
O=C(Nc1nc(-c2cccs2)c(-c2cccs2)s1)C1CCCC1 | 14.1% | -2.8% | 57.5% | -0.5% | -17.8% | 5.2%
C#CCOCCOCCOCCNc1nc(N2CCN(C(=O)[C@H](CCCCN)n3cc(CCCC)nn3)CC2)nc(N2CCN(C(=O)[C@H](CCCCN)n3cc(CCCC)nn3)CC2)n1 | u | u | -6.6% | -5.9% | 39.8µM* | -4.1%
COc1ccccc1C1C(C#N)=C(N)N(N(C)C)C2=C1C(=O)CC(C)(C)C2 (centres undefined) | -5.3% | -22.6% | 13.9% | -16.7% | -8.8% | 1.2%
CCN(CCNC(=O)C1CCCN(Cc2nc(-c3ccc(OC)cc3)oc2C)C1)c1ccccc1 (centres undefined) | 11.2µM* | 31.6µM* | -42.0% | -0.9% | -32.5%[12.7 µM] | u
COc1ccc(N=Nc2cnc(C)nc2-c2ccccc2)cc1 | 20µM* | 39.8µM* | -66.4% | 0.1% | 14.1µM* | -24.8%
Oc1c(Br)cc(Br)cc1/C=N/c1nccs1 | u | -22.7% | 19.6% | 29.9µM* | 1.58µM* | x
O=C1CCc2cc(S(=O)(=O)N3CCC(C(=O)NCCC4=CCCCC4)CC3)ccc2N1 | u | u | 9.4% | 21.2µM* | 0.5% | 12.9%
Cc1n[nH]c(=O)nc1N/N=C/c1ccco1 | 25.1µM* | u | 14.4% | -11.1% | -39.6% | 39.8µM*
CC(=NNc1nc2ccccc2s1)c1ccncn1 | x | u | -16.3% | -8.5% | x | x
O=S(=O)(c1cccc(-c2n[nH]c(=S)n2-c2ccc(OC(F)(F)F)cc2)c1)N1CCOCC1 | x | -18.1% | 41.0% | 2.0% | x | x
CCN(CC)CCSc1nc2ccccc2c(=S)n1-c1ccccc1 | u | 50.1µM* | u | 23.8µM* | u | -7.4%
O=C(CSc1nnnn1C1CCCCC1)Nc1ccccc1N1CCOCC1 | -27.4% | -9.9% | 30.9% | -2.4% | 35.5µM* | -1.2%
CC(=O)Nc1ccc(C(=O)NC(C)c2ccc(-n3ccnc3)cc2)cc1 (centres undefined) | -37.6% | -4.9% | 17.4% | 3.9% | 27.4% | 21.2%
O=S1(=O)N=C(N(Cc2cccs2)c2ccc(O)cc2)c2ccccc21 | -23.4% | -27.1% | 4.6% | -18.7% | x | 3.5%
Cc1cc(C)n2nc(-c3ccc(F)cc3)cc2n1 | x | x | x | -3.7% | x | x
CCOC(=O)CNC(=O)C(=O)c1c(O)[nH]c2ccccc12 | -4.1% | 50.1µM* | 5.7% | -5.9% | -6.4%[12.7 µM] | 2.9%
COC(=O)C1=C(C)N=C2SC(C#N)=C(N)N2C1c1cc(OC)c(OC)c(OC)c1 (centres undefined) | -1.3% | -19.9% | 9.4% | -9.9% | -1.3% | 3.0%
C1=C(CCNc2ncnc3c2[nH]c2ccccc23)CCCC1 | u | -34.2% | -17.0% | -6.4% | 56.2µM* | 56.2µM*
O=C(C[C@@H]1CC[C@@H]2[C@H](COC[C@H](O)CN2CCC(F)(F)F)O1)NCc1ccc2c(c1)OCO2 | x | x | x | -5.4% | x | x
Cc1cc(C)cc(C(=O)Nc2nnc3n2CCS3)c1 | u | -22.6% | 20.1%[57 µM] | x | 7.9%[59 µM] | x
O=c1[nH]c(=S)c2[nH]c(=S)n(-c3ccccc3)c2[nH]1 | x | 20µM* | u | u | x | x
Cc1c(-c2ccc(Cl)cc2)[n+](=O)c(-c2ccccc2)cn1[O-] | -11.6% | 4.7% | 43.5% | 2.1% | -0.3% | 17.3%
SMILES | BAZ2B block | JMJD2A Tudor inh | HP1b binding inh | PLK1 PBD inh | G9a inh | Sfp PPTase inh
CC(=O)c1cccc(NC(=S)NC(=O)c2cccc(C)c2)c1 | -37.5% | u | -14.4% | -11.8% | 25.1µM* | -4.4%
COc1ccc(N2CCN(C(CNC(=O)OCc3ccccc3)c3ccco3)CC2)cc1 (centres undefined) | 39.8µM* | 39.8µM* | u | -7.0% | 25.1µM* | -9.2%
Cc1ccc(/C=c2/sc3nnc(-c4ccccc4Cl)n3c2=O)o1 | 39.8µM* | 22.4µM* | -34.8% | -21.9% | 11.2µM* | 12.6µM*
Cc1nn(S(=O)(=O)c2ccc(Br)cc2)c(C)c1S(=O)(=O)N1CCCCCC1 | 2.9% | -8.7% | 28.8% | x | -3.5%[59 µM] | x
O=[N+]([O-])c1ccc(CN2[C@H](COCc3ccccc3)[C@@H](N3CCCC3)CS2(=O)=O)cc1 | x | x | x | -5.2% | x | x
O=C(Cc1cccs1)NNC(=S)NCc1ccc(Cl)cc1 | 0.5% | -11.3% | 40.7% | -10.8% | x | 15.0%
Cc1c(C(=O)Nc2cccc(C(F)(F)F)c2)sc2nc3n(c(=O)c12)CCCC3 | -1.3% | -14.1% | 42.8% | x | 3.55µM* | x
